Hit rate of the full screen: of about 5,500 compounds, about 2,000 (36%) were called active. Inconclusive results (about 18%) are left out. No stated cut-off is given here; in the data, active means normalized growth mostly below about 0.91 (no sharp cut-off); inconclusive means no clear call, values can overlap the other calls; inactive means mostly above about 0.92. This is one part of the list.
Assay: chemical genetic growth profiling, strain panel (AID 1159580);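 further: tested at 20 µM; growth read once vehicle control cultures reached saturation at 30 °C; 1 = growth at the plate median or of vehicle wells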
Conditions: S. cerevisiae deletion strains, growth OD

Measured: normalized growth

C[N+]1(C)C[C@H](O)[C@H](C(=O)[O-])C1
inactive: locus YAL013W, strain DEP1, stronger effect = lower value 1.01 | locus YAL021C, strain ccr4, stronger effect = lower value 0.996 | locus YAL026C, strain drs2, stronger effect = lower value 1.03 | locus YAL030W, strain snc1, stronger effect = lower value 1.01 | locus YBL061C, strain skt5, stronger effect = lower value 1.01 | locus YBR009C, strain hhf1, stronger effect = lower value 1.05 | locus YBR021W, strain FUR4, stronger effect = lower value 1.01 | locus YBR023C, strain chs3, stronger effect = lower value 1.02 | locus YBR171W, strain sec66, stronger effect = lower value 1.03 | locus YBR229C, strain ROT2, stronger effect = lower value 1.01 | locus YBR231C, strain swc5, stronger effect = lower value 1.02 | locus YBR279W, strain paf1, stronger effect = lower value 1.01 | locus YCL011C, strain gbp2, stronger effect = lower value 1.02 | locus YCL016C, strain dcc1, stronger effect = lower value 1.02 | locus YCL029C, strain bik1, stronger effect = lower value 0.996 | locus YCL061C, strain MRC1, stronger effect = lower value 1.02 | locus YCL069W, strain vba3, stronger effect = lower value 1.01 | locus YCR088W, strain abp1, stronger effect = lower value 1.01 | locus YDL005C, strain med2, stronger effect = lower value 1.01 | locus YDL035C, strain GPR1, stronger effect = lower value 1.01 | locus YDL040C, strain nat1, stronger effect = lower value 1.01 | locus YDL074C, strain BRE1, stronger effect = lower value 1.02 | locus YDL101C, strain DUN1, stronger effect = lower value 1.02 | locus YDL134C, strain PPH21, stronger effect = lower value 1.01 | locus YDL185W, strain tfp1, stronger effect = lower value 0.995 | locus YDL192W, strain arf1, stronger effect = lower value 1 | locus YDR001C, strain nth1, stronger effect = lower value 1.01 | locus YDR069C, strain doa4, stronger effect = lower value 1.03 | locus YDR101C, strain arx1, stronger effect = lower value 0.988 | locus YDR137W, strain rgp1, stronger effect = lower value 1.01 | locus YDR150W, strain NUM1, stronger effect = lower value 1.01 | locus YDR159W, strain sac3, stronger effect = lower value 1.02 | locus YDR162C, strain NBP2, stronger effect = lower value 1.01 | locus YDR195W, strain ref2 1.03 | locus YDR297W, strain sur2, stronger effect = lower value 1.01 | locus YDR318W, strain mcm21, stronger effect = lower value 1.01 | locus YDR334W, strain swr1, stronger effect = lower value 1.02 | locus YDR335W, strain msn5, stronger effect = lower value 1.01 | locus YDR388W, stronger effect = lower value 1.01 | locus YDR392W, strain spt3, stronger effect = lower value 0.996 | locus YDR502C, strain sam2, stronger effect = lower value 0.994 | locus YEL003W, strain gim4, stronger effect = lower value 1.02 | locus YEL037C, strain rad23, stronger effect = lower value 1.01 | locus YEL061C, strain CIN8 (second series), stronger effect = lower value 1.01 | locus YEL061C, strain CIN8, stronger effect = lower value 1 | locus YER015W, strain faa2, stronger effect = lower value 1.01 | locus YER016W, strain bim1, stronger effect = lower value 1.01 | locus YER110C, stronger effect = lower value 0.992 | locus YER111C, strain swi4, stronger effect = lower value 1.02 | locus YER155C, strain BEM2 (second series), stronger effect = lower value 1.05 | locus YER155C, strain BEM2, stronger effect = lower value 1 | locus YER167W, strain BCK2, stronger effect = lower value 1.01 | locus YFR010W, strain ubp6, stronger effect = lower value 1.02 | locus YGL078C, strain dbp3, stronger effect = lower value 0.999 | locus YGL086W, strain mad1, stronger effect = lower value 0.968 | locus YGL167C, strain pmr1, stronger effect = lower value 1.02 | locus YGL173C, strain kem1, stronger effect = lower value 1.02 | locus YGL227W, strain vid30, stronger effect = lower value 1.01 | locus YGL240W, strain doc1, stronger effect = lower value 1.04 | locus YGL248W, strain PDE1, stronger effect = lower value 1.01 | locus YGL253W, strain hxk2, stronger effect = lower value 1.03 | locus YGR078C, strain PAC10, stronger effect = lower value 1.01 | locus YGR135W, strain pre9, stronger effect = lower value 1 | locus YGR229C, strain SMI1, stronger effect = lower value 1.01 | locus YGR252W, strain gcn5, stronger effect = lower value 0.992 | locus YHR013C, strain ard1, stronger effect = lower value 0.999 | locus YHR027C, strain rpn1, stronger effect = lower value 1.01 | locus YHR030C, strain SLT2, stronger effect = lower value 1.01 | locus YHR079C, strain IRE1 (second series), stronger effect = lower value 1 | locus YHR094C, strain hxt1, stronger effect = lower value 0.993 | locus YHR129C, strain ARP1, stronger effect = lower value 1.01 | locus YHR142W, strain chs7, stronger effect = lower value 0.98 | locus YHR200W, strain rpn10, stronger effect = lower value 0.995 | locus YIL066C, strain RNR3, stronger effect = lower value 1.01 | locus YIL073C, strain SPO22, stronger effect = lower value 1.1 | locus YIL125W, strain kgd1, stronger effect = lower value 0.996 | locus YIR030C, strain dcg1, stronger effect = lower value 0.995 | locus YJL092W, strain hpr5, stronger effect = lower value 1.01 | locus YJL095W, strain BCK1 (second series), stronger effect = lower value 1.01 | locus YJL095W, strain BCK1, stronger effect = lower value 1.01 | locus YJL115W, strain asf1, stronger effect = lower value 1.02 | locus YJL129C, strain trk1, stronger effect = lower value 1.01 | locus YJL134W, strain LCB3, stronger effect = lower value 1 | locus YJL154C, strain vps35, stronger effect = lower value 1.01 | locus YJL164C, strain tpk1, stronger effect = lower value 1.01 | locus YJL166W, strain qcr8, stronger effect = lower value 1.01 | locus YJL168C, strain set2, stronger effect = lower value 1 | locus YJL187C, strain SWE1 (second series), stronger effect = lower value 1.02 | locus YJL187C, strain SWE1, stronger effect = lower value 1.01

— PubChem BioAssay AID1159580 (chemical genetic matrix, 2015)
